Laboratory results from ChEMBL document CHEMBL3988442, “University of Dundee, Small-Polar-MMV Screening Library” (2021).
For some of these results: Entries with a potency or affinity are not part of this list.

Key:
Set-up in all cases: scale not given: direction of the effect not stated beside the values
[1] = target: Protein translocase subunit SecA (Escherichia coli (strain K12)) (UniProt P10408); experiment: Assay to Identify E. coli SecA ATPase Inhibitors; assay type: functional; settings: 30 µM
[2] = target: T1, Ubiquitin-activating enzyme e1, putative (Leishmania donovani (strain BPK282A1)) (UniProt E9BSI1); experiment: Leishmania donovani Ubiquitin Activating Enzyme (LdE1); assay type: functional; settings: 30 µM
T1 sequence (whole entry): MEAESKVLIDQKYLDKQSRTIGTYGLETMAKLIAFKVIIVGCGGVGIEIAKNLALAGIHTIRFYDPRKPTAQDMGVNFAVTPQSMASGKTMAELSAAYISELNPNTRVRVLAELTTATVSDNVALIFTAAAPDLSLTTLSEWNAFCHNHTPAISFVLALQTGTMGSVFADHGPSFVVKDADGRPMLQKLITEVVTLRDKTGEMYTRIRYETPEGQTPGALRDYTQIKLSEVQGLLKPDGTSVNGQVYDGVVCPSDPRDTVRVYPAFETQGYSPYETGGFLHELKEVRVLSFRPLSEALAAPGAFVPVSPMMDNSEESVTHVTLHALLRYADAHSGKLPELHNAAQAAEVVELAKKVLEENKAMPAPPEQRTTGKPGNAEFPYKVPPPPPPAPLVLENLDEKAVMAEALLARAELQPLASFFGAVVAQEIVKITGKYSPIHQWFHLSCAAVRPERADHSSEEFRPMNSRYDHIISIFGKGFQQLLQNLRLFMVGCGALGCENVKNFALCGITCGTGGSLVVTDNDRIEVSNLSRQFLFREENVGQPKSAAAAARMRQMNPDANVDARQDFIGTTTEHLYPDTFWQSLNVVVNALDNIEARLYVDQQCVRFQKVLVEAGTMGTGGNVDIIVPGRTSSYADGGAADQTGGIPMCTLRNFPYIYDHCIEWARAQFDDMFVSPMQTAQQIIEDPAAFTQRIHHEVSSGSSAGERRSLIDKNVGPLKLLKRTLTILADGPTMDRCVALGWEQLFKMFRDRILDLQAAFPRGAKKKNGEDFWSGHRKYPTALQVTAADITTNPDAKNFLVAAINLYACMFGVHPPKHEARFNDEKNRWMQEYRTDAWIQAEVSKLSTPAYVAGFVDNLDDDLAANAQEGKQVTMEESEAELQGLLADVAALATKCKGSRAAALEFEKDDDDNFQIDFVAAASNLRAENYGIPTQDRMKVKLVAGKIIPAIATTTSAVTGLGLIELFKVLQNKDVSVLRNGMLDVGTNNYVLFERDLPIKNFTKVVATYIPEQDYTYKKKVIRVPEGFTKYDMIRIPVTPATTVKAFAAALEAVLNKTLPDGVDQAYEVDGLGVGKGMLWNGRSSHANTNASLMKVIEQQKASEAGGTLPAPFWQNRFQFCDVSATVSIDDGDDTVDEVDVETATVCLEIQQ

[3] = target: T2, Aspartate--tRNA(Asp/Asn) ligase (Mycobacterium tuberculosis (strain ATCC 25618 / H37Rv)) (UniProt P9WFW3); experiment: Assay for Asp RNA synthetase-1 from Mycobacterium tuberculosis; assay type: functional; settings: 30 µM; note: in the data most compounds retested in dose-response had high values
T2 sequence (whole entry): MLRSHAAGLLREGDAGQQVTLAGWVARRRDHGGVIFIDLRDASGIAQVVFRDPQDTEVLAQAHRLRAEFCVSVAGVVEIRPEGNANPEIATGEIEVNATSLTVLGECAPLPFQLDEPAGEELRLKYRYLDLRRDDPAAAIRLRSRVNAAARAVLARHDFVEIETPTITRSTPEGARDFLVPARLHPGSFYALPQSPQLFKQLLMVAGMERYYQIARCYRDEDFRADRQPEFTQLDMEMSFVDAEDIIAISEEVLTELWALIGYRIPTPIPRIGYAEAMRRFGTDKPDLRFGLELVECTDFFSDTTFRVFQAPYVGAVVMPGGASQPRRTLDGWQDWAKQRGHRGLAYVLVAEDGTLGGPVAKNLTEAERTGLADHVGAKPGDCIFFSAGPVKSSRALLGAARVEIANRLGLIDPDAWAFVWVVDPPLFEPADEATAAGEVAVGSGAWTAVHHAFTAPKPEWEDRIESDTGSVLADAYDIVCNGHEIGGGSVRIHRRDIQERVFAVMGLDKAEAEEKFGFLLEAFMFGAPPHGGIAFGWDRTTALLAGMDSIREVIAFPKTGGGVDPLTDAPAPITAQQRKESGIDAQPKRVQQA

[4] = target: AMP-activated protein kinase, AMPK (Homo sapiens) (UniProt P54646+O43741+P54619+Q9UGJ0+Q9Y478+Q13131+Q9UGI9); experiment: AMP-dependent Kinase enzyme assay. An in vitro enzyme assay that detects ADP turnover that is directly proportional to AMPK activity. This uses naive AMPK that is activated during the assay with MK-8722; assay type: functional; settings: 30 µM
[5] = target: Sialic acid-binding Ig-like lectin 9 (Homo sapiens) (UniProt Q9Y336); experiment: Hs-Siglec9 ALPHAscreen SOP 20170721; settings: 10 µM
Trypanosoma cruzi = experiment: Trypanosoma cruzi phosphomannomutase and mannose-1-phosphate guanylyltransferase assay; assay type: functional; settings: 10 µM
[6] = target: T3, Arginase-2, mitochondrial (Homo sapiens) (UniProt P78540); experiment: in vitro enzyme assay to detect the production of urea directly proportional to the activity of Arginase II; assay type: functional; settings: 33.3 µM; note: in the data most compounds retested in dose-response had high values
T3 sequence (whole entry): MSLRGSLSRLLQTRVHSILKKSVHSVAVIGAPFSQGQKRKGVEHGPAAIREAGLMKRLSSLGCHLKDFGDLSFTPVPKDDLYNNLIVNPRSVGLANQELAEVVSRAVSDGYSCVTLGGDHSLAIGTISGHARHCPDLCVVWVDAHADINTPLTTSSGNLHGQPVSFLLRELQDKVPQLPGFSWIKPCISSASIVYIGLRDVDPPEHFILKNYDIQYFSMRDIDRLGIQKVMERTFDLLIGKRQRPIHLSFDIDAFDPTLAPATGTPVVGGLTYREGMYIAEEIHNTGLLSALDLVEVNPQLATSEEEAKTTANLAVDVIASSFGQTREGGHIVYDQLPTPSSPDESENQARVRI

[7] = target: T4, Proteasome subunit beta (Trypanosoma cruzi) (UniProt O96673); experiment: Trypanosoma cruzi proteasome chymotrypsin-like activity (TcProtChymo) assay.; note: in the data most compounds retested in dose-response had high values; assay type: functional; settings: 9.37 µM
T4 sequence (whole entry): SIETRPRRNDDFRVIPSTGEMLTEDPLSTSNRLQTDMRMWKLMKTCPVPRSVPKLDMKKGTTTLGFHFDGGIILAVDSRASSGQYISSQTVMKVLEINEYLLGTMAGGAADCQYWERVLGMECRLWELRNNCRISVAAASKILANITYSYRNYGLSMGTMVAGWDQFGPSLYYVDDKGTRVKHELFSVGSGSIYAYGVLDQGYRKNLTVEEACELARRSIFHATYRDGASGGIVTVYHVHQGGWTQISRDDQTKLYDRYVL

Homo sapiens = organism: Homo sapiens; experiment: To identify inhibition of the IFN signalling (Jak-Stat) pathway via expression of an eGFP reporter gene under the control of an IFN-stimulated response element (ISRE) containing MxA promoter.; assay type: functional; settings: 30 µM
[8] = target: Shiga toxin 2 (Escherichia coli O157:H7) (UniProt P09385+P09386); experiment: E. coli 0.157:H7 Shiga Toxin SOP - stx2 screening assay; assay type: functional; settings: 30 µM
[9] = target: T5, Tyrosyl-tRNA synthetase, putative (Trypanosoma cruzi (strain CL Brener)) (UniProt Q4DSP6); experiment: Trypanosoma cruzi tyrosyl tRNA synthetase (TcYRS) _High Tyrosine SOP; assay type: functional; settings: 30 µM; note: in the data most compounds retested in dose-response had high values
T5 sequence (whole entry): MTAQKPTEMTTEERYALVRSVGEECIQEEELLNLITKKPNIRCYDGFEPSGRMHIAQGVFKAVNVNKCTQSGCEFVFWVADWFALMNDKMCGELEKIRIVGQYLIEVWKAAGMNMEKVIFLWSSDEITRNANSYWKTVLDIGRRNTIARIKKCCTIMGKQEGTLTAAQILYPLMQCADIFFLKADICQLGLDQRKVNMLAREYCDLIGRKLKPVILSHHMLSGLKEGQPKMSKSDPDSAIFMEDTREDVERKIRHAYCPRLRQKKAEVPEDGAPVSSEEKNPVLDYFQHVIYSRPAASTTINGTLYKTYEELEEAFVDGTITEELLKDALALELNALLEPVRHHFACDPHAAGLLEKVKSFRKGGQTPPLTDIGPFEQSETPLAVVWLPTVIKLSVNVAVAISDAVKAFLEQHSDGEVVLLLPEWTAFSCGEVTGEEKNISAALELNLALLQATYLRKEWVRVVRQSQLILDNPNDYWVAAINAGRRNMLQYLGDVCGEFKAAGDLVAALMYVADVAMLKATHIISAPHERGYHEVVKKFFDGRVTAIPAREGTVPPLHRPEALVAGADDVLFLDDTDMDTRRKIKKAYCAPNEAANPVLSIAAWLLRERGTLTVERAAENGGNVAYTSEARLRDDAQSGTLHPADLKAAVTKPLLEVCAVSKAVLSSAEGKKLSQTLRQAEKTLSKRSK

[10] = target: T5, Tyrosyl-tRNA synthetase, putative (Trypanosoma cruzi (strain CL Brener)); experiment: Trypanosoma cruzi tyrosyl tRNA synthetase (TcYRS) SOP; assay type: functional; settings: 30 µM
[11] = target: Chromo domain-containing protein 1 (Saccharomyces cerevisiae (strain ATCC 204508 / S288c) (Baker's yeast)) (UniProt P32657); experiment: ScCHD-1 Enzyme Inhibition Assay; assay type: functional; settings: 30 µM; note: in the data most compounds retested in dose-response had high values
Chain of Chromo domain-containing protein 1 (Saccharomyces cerevisiae (strain ATCC 204508 / S288c) (Baker's yeast)) (P32657 whole entry, the tested form may be a part): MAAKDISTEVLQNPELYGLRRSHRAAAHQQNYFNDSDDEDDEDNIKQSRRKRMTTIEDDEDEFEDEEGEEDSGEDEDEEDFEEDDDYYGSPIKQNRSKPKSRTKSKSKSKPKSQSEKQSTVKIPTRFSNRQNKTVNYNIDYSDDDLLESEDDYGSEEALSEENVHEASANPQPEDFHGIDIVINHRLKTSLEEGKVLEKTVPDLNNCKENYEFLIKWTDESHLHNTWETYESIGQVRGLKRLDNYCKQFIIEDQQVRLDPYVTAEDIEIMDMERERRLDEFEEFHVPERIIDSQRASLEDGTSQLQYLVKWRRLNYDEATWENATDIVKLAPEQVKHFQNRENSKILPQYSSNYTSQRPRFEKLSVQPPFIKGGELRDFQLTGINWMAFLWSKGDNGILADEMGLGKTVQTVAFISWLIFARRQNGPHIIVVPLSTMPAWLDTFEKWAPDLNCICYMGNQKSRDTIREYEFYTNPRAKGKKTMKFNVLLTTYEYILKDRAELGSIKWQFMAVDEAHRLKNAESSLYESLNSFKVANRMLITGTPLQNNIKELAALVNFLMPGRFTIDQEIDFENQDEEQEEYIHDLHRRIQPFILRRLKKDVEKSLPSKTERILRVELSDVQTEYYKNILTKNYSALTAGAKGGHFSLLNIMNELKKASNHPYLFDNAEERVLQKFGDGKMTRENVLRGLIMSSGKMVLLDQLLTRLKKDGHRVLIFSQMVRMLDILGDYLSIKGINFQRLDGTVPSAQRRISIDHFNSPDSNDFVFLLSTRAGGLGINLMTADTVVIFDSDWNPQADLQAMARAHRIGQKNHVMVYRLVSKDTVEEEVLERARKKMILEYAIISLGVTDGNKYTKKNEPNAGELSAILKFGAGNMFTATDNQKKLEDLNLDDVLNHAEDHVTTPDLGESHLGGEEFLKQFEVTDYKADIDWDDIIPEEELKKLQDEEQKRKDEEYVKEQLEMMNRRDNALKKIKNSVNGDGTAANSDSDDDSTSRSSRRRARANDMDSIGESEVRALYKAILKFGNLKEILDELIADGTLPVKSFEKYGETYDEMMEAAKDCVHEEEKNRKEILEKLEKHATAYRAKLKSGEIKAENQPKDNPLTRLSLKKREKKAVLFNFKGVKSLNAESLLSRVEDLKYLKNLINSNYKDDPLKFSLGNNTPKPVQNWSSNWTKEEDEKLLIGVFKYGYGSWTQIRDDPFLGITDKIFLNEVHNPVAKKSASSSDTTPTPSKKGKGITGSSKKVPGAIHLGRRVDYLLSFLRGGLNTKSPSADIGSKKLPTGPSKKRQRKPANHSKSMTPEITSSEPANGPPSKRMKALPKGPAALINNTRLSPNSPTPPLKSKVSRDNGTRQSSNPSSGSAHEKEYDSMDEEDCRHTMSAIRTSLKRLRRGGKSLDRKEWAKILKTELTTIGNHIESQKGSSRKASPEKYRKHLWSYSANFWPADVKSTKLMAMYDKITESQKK

Chain of Sialic acid-binding Ig-like lectin 9 (Homo sapiens) (Q9Y336 whole entry): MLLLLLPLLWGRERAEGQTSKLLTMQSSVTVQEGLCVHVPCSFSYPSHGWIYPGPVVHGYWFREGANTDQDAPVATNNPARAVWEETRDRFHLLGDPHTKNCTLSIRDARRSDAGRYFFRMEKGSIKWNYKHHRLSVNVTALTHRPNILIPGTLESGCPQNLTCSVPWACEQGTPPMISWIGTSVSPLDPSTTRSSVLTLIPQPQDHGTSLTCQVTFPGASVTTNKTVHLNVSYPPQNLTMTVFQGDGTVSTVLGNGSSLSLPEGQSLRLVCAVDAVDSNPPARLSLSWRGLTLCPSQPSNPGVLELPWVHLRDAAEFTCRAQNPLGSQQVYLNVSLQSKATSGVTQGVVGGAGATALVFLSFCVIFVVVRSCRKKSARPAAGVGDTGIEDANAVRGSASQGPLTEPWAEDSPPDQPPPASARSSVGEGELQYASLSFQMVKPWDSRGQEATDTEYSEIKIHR
Chain of Protein translocase subunit SecA (Escherichia coli (strain K12)) (P10408 whole entry): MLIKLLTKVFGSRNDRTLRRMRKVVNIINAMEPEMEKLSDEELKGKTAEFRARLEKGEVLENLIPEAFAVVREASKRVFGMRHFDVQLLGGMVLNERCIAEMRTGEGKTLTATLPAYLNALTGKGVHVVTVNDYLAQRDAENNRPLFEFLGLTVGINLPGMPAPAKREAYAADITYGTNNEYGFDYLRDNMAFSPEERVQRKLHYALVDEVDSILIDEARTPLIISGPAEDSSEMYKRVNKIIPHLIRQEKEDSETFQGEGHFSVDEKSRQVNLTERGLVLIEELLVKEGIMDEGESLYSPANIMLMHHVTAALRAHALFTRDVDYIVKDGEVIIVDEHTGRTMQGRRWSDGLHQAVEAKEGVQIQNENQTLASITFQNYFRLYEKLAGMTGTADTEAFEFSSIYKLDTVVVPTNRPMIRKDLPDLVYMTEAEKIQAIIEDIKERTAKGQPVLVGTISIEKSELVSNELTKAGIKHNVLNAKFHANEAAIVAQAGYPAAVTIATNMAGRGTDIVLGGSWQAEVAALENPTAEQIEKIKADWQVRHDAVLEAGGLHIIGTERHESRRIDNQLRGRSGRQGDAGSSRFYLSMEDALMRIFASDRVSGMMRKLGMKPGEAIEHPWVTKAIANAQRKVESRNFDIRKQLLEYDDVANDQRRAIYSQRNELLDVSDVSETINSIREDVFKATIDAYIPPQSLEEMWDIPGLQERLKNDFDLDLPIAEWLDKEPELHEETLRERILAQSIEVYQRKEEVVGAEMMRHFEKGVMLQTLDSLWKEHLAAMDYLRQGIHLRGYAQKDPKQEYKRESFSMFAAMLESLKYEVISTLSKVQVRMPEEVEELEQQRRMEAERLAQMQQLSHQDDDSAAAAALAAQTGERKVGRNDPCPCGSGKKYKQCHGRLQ

Row | SMILES | Percent Effect [1] [%] | Percent Effect [2] [%] | Percent Effect [3] [%] | Percent Effect [4] [%] | Percent Effect [5] [%] | Percent Effect (Trypanosoma cruzi) [%] | Percent Effect [6] [%] | Percent Effect [7] [%] | Percent Effect (Homo sapiens) [%] | Percent Effect [8] [%] | Percent Effect [9] [%] | Percent Effect [10] [%] | Percent Effect [11] [%]
1 | Cc1oc(-c2ccco2)nc1CC(=O)N1CCN(C2CCC2)CC1 | -7.4 | 7.79 | -0.115 | -1.25 | 1.16 | 1.08 | 4 | 12.8 | 2.52 | 24.8 | 0 | 7.06 | -19
2 | O=C(NC1CCC1)[C@@H]1C[C@@H]2CCN(Cc3ccncc3)C[C@H]2O1 | -4.4 | 8 | -3.87 | 0.172 | 2.75 | 5.79 | -52.1 | 8.21 | 21.8 | 1.98 | 4.17 | 12.5 | -8.66
3 | Cc1n[nH]c2c1C(c1cnn(C)c1)SCC(=O)N2 (stereo unspecified) | -5.19 | 1.33 | -2.64 | 11.3 | 3.08 | -2.16 | -11.4 | 11.8 | 6.26 | -3.86 | 3.17 | 12.8 | -9.44
4 | Cc1ccc(N2CCO[C@H]3CN(Cc4ccncc4)C[C@H]32)nn1 | -2.06 | 2.7 | 2.28 | 3.63 | -2.84 | -2.83 | 1.59 | 19.6 | 4.04 | -5.64 | 8.65 | 10.3 | -5.13
5 | CCN1CCC2(COCc3cnc(-c4cccnc4)nc32)C1 (stereo unspecified) | -4.12 | 10.8 | 3.74 | 3.75 | 1 | -2.44 | -4.78 | 19.9 | 5.19 | 8.79 | 3.24 | 10.3 | 2.57
6 | Cc1oc(-c2ccco2)nc1CC(=O)N1CCN(CC(C)(C)O)CC1 | -3.06 | 5.2 | 0.144 | -3.3 | 5.79 | -0.294 | 5.68 | 8 | 22.9 | 30.6 | 2.86 | 9.41 | -21.6
7 | CN(C)C(=O)COC[C@H]1CC[C@@H]2[C@@H](CCN2Cc2ccccn2)O1 | 1.44 | 2.7 | -8.07 | -3.81 | 1.03 | 4.1 | 2.5 | 8.88 | -3.32 | -6.42 | -14.8 | 3.66 | -2.81
